High-throughput results as filed in PubChem BioAssay.
TbPYK inhibitor – inhibitors of Trypanosoma brucei pyruvate kinase. actives 0.12% (n = 410,000). Potency, µM (doses to about 76.8 µM), for inactives: top-dose activity, negative = inhibition, actives largely listed as inhibitors. Q57TT1. TbPYK enzyme, Kinase-Glo Plus ATP luminescence, 45 min; also: potency is read from the fitted curve at half-maximal effect; % is scaled to controls: 0 for no effect and ±100 for the full control effect; nearly all actives have a fitted effect of over 50% in size
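Screened from lowest to highest concentration, compounds were pinned into TbPYK/substrate mixtures, and ADP (130 uM final) was added. Plates sat at room temperature for 45 min prior to Kinase-Glo Plus detection by luminescence.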
Shiga inhibitor – blocks Shiga toxin action in Vero cells; Vero cells, Shiga toxin protein synthesis inhibition reporter; inhibition, % at 38.7 µM; actives 9.2% (n = 290,000); AID 2315; in the data active = inhibition mostly above about 28%, no sharp cut-off; inactive = mostly below about 43%; also: 0% is about no effect
NS1 function inh – inhibitors of influenza NS1 protein function. Potency, µM (titrated, usually from 46.1 µM), without a hit: top-dose activity, positive = more growth. actives 0.4% (n = 270,000); calls by dose curve; also: potency is read from the fitted curve at half-maximal effect; actives are rising curves; nearly all actives have a fitted effect of over 50% in size
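Recovery from NS1-induced slow growth read by OD600 in budding yeast switched to galactose assay medium (pH 6.0, -URA) at 1:100 dilution. Compound 23 nl per well; the matching strain lacking NS1 serves as control.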
LmPK inh – inhibitors of Leishmania mexicana pyruvate kinase. Q27686. purified LmPK, Kinase-Glo ATP luminescence, 1 h. Potency, µM (titrated, usually from 57.5 µM), for the others: at the top dose activity change, negative = inhibition, actives largely listed as inhibitors. actives 0.37% (n = 290,000); also: potency is read from the fitted curve at half-maximal effect; % is scaled to controls: 0 for no effect and ±100 for the full control effect
Target sequence (Q27686 whole entry, looked up): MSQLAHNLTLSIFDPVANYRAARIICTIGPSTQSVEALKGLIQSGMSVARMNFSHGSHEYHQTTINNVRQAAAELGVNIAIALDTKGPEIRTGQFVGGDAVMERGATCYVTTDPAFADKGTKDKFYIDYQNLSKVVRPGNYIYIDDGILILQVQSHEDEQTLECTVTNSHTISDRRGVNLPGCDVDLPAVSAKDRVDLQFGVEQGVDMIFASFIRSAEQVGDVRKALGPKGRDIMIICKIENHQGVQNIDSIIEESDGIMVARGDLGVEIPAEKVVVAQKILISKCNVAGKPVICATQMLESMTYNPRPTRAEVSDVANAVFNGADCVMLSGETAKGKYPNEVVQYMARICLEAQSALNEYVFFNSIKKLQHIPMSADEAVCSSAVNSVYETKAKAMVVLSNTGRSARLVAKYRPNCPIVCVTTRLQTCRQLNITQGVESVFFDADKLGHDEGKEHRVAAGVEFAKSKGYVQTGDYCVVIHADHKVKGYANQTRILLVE
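Purified LmPK (0.1 nM) converted ADP (0.1 mM) to ATP with PEP (0.5 mM) in imidazole buffer pH 7.2 with KCl and MgCl2, 1 h at room temperature. ATP was read by Kinase-Glo luminescence; data normalized to uninhibited and no-enzyme controls.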
Cycloheximide cs – affects cycloheximide protein synthesis inhibition readout, counter-screen; cell reporter, cycloheximide protein synthesis inhibition counterscreen; max response, %; actives 12% (n = 300,000); in the data active = max response mostly above about 13%, no sharp cut-off; inactive = mostly below about 14%; also: read at 38.3 µM for the half of the compounds with a filed dose; 0% is about no effect
SARS PLpro yeast – blocks SARS-CoV papain-like protease in a yeast assay; S. cerevisiae expressing SARS-CoV PLpro, growth rescue; Potency, µM (doses to about 32.9 µM), without a hit: at the highest dose activity, positive = growth rescue, hits mostly activators; actives 0.19% (n = 330,000); calls by dose curve; also: potency is read from the fitted curve at half-maximal effect; 0% is about no effect; nearly all actives have a fitted effect of over 55% in size
Numbers without * were called inactive; u = inconclusive; x = no result shown. This is one part of a sample in which hits are shown more often than they occur. Unless noted, calls follow the shape of the dose curve; as a rule, active = well fitted curve in the direction sought with a large enough effect; inconclusive = small, poorly fitted or top-dose-only effect, or another doubt; inactive = no such curve, though single readings can be large; an effect the other way counts as inactive or inconclusive.

SMILES | TbPYK inhibitor | Shiga inhibitor | NS1 function inh | LmPK inh | Cycloheximide cs | SARS PLpro yeast
O=C(NNC(=S)Nc1cccc(Cl)c1)c1ccccc1 | -22.6% | 41.6* | -25.6% | -7.5% | 26.6* | u
COc1cccc(CN2CC(C(=O)NCCOc3ccccc3)CCC2=O)c1 (configuration not stated) | 1.7% | 17.0 | -3.5% | 8.8% | 19.5* | u
C[C@@H]1CN([C@H](C)CO)C(=O)CCCn2nncc2CO[C@H]1CN(C)C(=O)c1ccc2ccn(C)c2c1 | -2.3% | x | x | x | x | x
O=C(CSc1nnc(-c2ccc(F)cc2)o1)N1CCCCC1 | -9.6% | 67.4* | 2.6% | -10.4% | 26.8* | -1.4%
CN(C(=O)C1CCC1C(=O)O)c1nc(-c2ccc(Cl)s2)cs1 (configuration not stated) | -6.4% | 26.4 | 0.0% | 4.5% | 9.4 | 0.1%
CN(C)Cc1c(C(=O)N/N=C/C=C/c2ccccc2)nnn1-c1nonc1N | 5.1% | -1.3 | u | -5.9% | 28.6* | 22.4%
O=C(N/N=C/C(Cl)=C\c1ccccc1)c1cccs1 | -4.0% | 81.3* | -39.9% | -4.6% | 51.2* | -2.1%
O=C(c1ccc(Cl)c(Cl)c1)N1CCC(=O)N(C(CO)Cc2ccccc2)CC1 (configuration not stated) | -8.7% | x | x | x | x | x
CCOC(=O)CNC(c1ccccc1)c1cc(Br)ccc1NC(=O)c1ccc(Cl)cc1 (configuration not stated) | -4.1% | x | x | x | x | x
c1ccc(CSc2nnc(NC3CCCCC3)s2)cc1 | -2.1% | x | x | x | x | x
Cc1ccc2oc(C(=O)Nc3nonc3C)c(C)c2c1 | 1.4% | 66.5* | -10.9% | 5.1% | 28.3* | 6.9%
COCCn1c(COc2ccc(C)cc2)nc2ccccc21 | 4.0% | 71.3* | -82.9% | -1.5% | 42.0* | -3.2%
CC(C)Cc1cc(C(=O)NCc2ccc(Cl)cc2)no1 | 0.7% | x | x | x | x | x
Cc1ccccc1NC(=O)c1sc2nc(N3CCOCC3)c3c(c2c1N)CCCC3 | u | 22.4 | 16.1% | 1.7% | 18.8* | 0.2%
O=C(Nc1ccc(-c2cn3ccsc3n2)cc1)C1CCCC1 | -9.3% | 32.7 | -17.0% | u | 32.4* | -11.0%
Cc1ccn2cc(-c3ccc(O)c(O)c3)nc2c1 | -28.0% | -14.9 | 3.0% | u | -9.0 | -0.4%
CCOC(=O)c1nn(-c2ccc3c(c2)OCO3)cc1O | -3.4% | 107.8* | -18.6% | -19.0% | 42.6* | 1.3%
Cc1csc(CN(C)C(=O)c2cn(Cc3cccc4ccccc34)nn2)n1 | -8.5% | 35.8* | -34.6% | -14.8% | 21.2 | -1.0%
O=C(CSc1nnc(-c2ccccc2)o1)N1CCCCC1 | 1.0% | 90.2* | -1.0% | -3.0% | 18.0* | -0.2%
Cn1cccc1CNC(=O)Nc1ccc(Cl)cc1 | -8.2% | 59.1* | 4.5% | -1.9% | 49.1* | -11.0%
N#CC(C#N)=Cc1ccc(N2CCCC2)cc1 | -2.6% | 44.3 | x | 9.6% | 28.5* | -5.4%
COc1ccc(N2C(=NC(=O)c3ccccc3)SC3CS(=O)(=O)CC32)cc1 (configuration not stated) | 0.6% | -2.4 | -10.4% | 1.9% | -2.1 | -0.1%
CC(C)(C)c1cc(NC(=O)c2ccco2)no1 | 1.5% | 80.5* | -20.0% | u | 44.3* | -5.1%
O=C(NCc1ccc2c(c1)OCO2)C(=O)Nc1ccccc1 | -2.6% | 90.5* | 10.4% | -3.1% | 22.1* | 1.7%
COc1ccc(/C=N/N=C(/N)N[N+](=O)[O-])c(OC)c1 | -3.9% | 28.9* | -7.6% | -0.1% | 28.9* | -3.3%
SMILES | TbPYK inhibitor | Shiga inhibitor | NS1 function inh | LmPK inh | Cycloheximide cs | SARS PLpro yeast
Cc1cccc(NC(=O)CCCCC(=O)Nc2cccc(C)c2)c1 | -2.6% | x | x | x | x | x
O=C(Cc1ccccc1[N+](=O)[O-])N1CCc2ccccc2C1 | -3.5% | 50.6 | -4.8% | 8.8% | 15.3* | -2.0%
COc1ccc(NC(=O)c2ccc(Br)o2)c([N+](=O)[O-])c1 | -8.4% | 40.9 | 3.4% | -12.3% | 18.5* | -2.0%
Cc1cccc(-c2noc(-c3ccc(Cl)cc3[N+](=O)[O-])n2)c1 | -1.5% | 81.7* | 4.1% | 0.8% | 42.1* | 0.9%
O=C(Nc1ccc(OC(F)F)c(Cl)c1)c1cccc(OC(F)F)c1 | 8.1% | 66.6* | -53.6% | 5.4% | 42.8* | -53.3%
Cc1cc(C)c(NC(=O)CSc2nccn2-c2cccc(Cl)c2)c(C)c1 | 1.9% | x | x | x | x | x
COc1ccc(NC(=O)Cc2ccc(C)cc2)c([N+](=O)[O-])c1 | -6.3% | 25.8 | 13.0% | 0.3% | 8.1 | -10.2%
Cc1ccc(-c2nc3cc(N)ccc3o2)cc1 | -3.4% | 68.0* | u | u | 24.7* | -4.8%
O=C(CSc1cccs1)Nc1ccc(Cl)cc1 | 3.1% | 50.2* | -1.6% | 0.5% | 53.5* | -4.0%
Cc1ccc2nc(C(C)(C)C)c(Cc3cccc(Cl)c3)n2c1 | 1.6% | x | x | x | x | x
COC(=O)C(C)Sc1snnc1-c1ccccc1 (configuration not stated) | -5.7% | 10.3 | -5.0% | 8.7% | 2.6 | 10.3%
Cc1cc(C)n2nc(SCC(=O)c3cccs3)nc2n1 | -1.7% | 11.3 | -3.7% | 2.3% | 14.4 | -1.1%
Cc1ccc(OCC(=O)NCC(=O)Nc2ccc(F)cc2)c([N+](=O)[O-])n1 | 2.3% | -3.0 | 5.2% | -2.7% | -1.1 | -6.1%
CCC(C)(C)NC(=S)Nc1ccc(-c2nc3ccc(C)cc3s2)cc1 | 3.6% | 82.1* | 13.2% | 3.4% | 43.9* | 2.8%
O=C(CSCc1c(Cl)cccc1Cl)Nc1nccs1 | x | 109.1* | 9.1% | 3.2% | 42.0 | 13.5%
COc1ccc(OCc2cc(C(=O)NCCCc3ccccc3)no2)c(Cl)c1 | -1.1% | 7.0 | -35.5% | -0.8% | 1.6 | -1.5%
CN(C(=S)NC(=O)C12CC3CC(CC(C3)C1)C2)c1ccc(O)cc1 | -7.0% | x | x | x | x | -8.0%
OCCNc1cnc2ccccc2n1 | -19.0% | 51.0* | x | -1.5% | 19.3* | -0.1%
Clc1ccc(-c2nc3n(n2)Cc2ccccc2-3)cc1 | 0.6% | 118.4* | -1.6% | u | 66.3* | -5.6%
CC(C)S(=O)(=O)c1csc(NC(=O)Nc2cc(Cl)ccc2Cl)c1Cl | -1.0% | -4.6 | 2.7% | 2.6% | 10.0 | 0.6%
COC(=O)CCCN1C(=O)c2cccc3cccc(c23)C1=O | -13.3% | 28.2 | -32.5% | 0.5% | 24.4* | -3.3%
CC1(C)Cc2c(cnn2-c2cccc(F)c2)C(NC(=O)CSc2ccccn2)C1 (configuration not stated) | -22.0% | 16.7 | 8.9% | 5.0% | 8.0 | -3.0%
COc1ccc(-c2nc(N/N=C(\C)c3ccc(O)cc3)c3ccccc3n2)cc1 | 3.8% | 71.5* | 23.6% | 0.5% | 29.0* | 0.2%
NC(=O)c1nsc(C(=O)N(CC(=O)NC2CCCCC2)Cc2ccc(F)cc2)c1N | -2.4% | 116.5* | -9.9% | -0.2% | 53.2* | 11.8%
Cc1ccc(C(=O)N/N=C/c2ccc(-c3cccc(Cl)c3)o2)cn1 | 1.6% | 3.3 | -6.7% | 6.1% | 0.9 | -1.9%
N#Cc1cccc(NC(=O)CC2CCCC2)c1 | -1.8% | 20.5 | -2.6% | 11.9% | 12.8 | 1.4%
CCOc1ccc2nc(N3CCCC(C(=O)NCC4CCCO4)C3)sc2c1 (configuration not stated) | -0.8% | 75.1* | 2.0% | -4.8% | 44.8* | -0.5%
COC(=O)c1ccc2c(c1C(=O)OC)CN(S(=O)(=O)C(C)(C)C)[C@H]2CCO | 2.6% | x | x | x | x | x
